Experimental data taken from PubChem BioAssay (Tox21).
“And” between values parts separate entries of the source, which are not always exact repeats. Equal entries are not always repeated. Inconclusive results are not listed. Where a call stands in place of a potency, no number is given. More than one record can exist for a structure, and the calls need not agree. The source made the active and inactive calls. Calls come from the whole dose curve; as a rule, active = well fitted inhibition curve with a large enough effect in the repeat runs; inconclusive = weak or mixed curves; inactive = flat fitted curve, though single readings scatter.

These compounds were tested against Luciferin 4-monooxygenase (Photinus pyralis) (UniProt P08659) (assay: qHTS assay to identify small molecule inhibitors of firefly luciferase (AID 1224835; note: nearly all actives have a fitted effect of over 25% in size)). Details: purified P. pyralis luciferase, luminescence inhibition; series mostly up to 115 µM; activity change, negative = inhibition: at the top concentration.
Luciferin 4-monooxygenase (Photinus pyralis), sequence (P08659 whole entry, looked up): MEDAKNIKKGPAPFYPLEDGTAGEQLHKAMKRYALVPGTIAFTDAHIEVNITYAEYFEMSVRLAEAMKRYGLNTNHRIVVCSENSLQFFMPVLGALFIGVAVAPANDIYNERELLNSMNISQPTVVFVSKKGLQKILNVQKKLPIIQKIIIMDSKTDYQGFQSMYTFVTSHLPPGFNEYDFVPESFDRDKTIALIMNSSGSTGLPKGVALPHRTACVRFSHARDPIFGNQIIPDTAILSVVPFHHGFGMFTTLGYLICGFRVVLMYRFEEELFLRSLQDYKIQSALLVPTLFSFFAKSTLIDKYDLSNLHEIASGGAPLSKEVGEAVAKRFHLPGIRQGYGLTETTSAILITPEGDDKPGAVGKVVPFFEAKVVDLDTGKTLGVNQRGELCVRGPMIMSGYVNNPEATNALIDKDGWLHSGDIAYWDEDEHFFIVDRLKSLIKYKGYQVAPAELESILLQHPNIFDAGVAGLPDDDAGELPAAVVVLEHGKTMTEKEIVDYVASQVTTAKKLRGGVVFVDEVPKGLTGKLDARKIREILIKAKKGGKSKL
From the text: U.S. Tox21 Program National Center for Advancing Translational Sciences [NCATS] NIH Chemical Genomics Center [NCGC] U.S. Environmental Protection Agency [EPA] National Institutes of Environmental Health Sciences [NIEHS] National Toxicology Program [NTP] U.S. Food and Drug Administration [FDA] Tox21 Assay Overview: Firefly (Photinus pyralis) luciferase is one of the most commonly used transcriptional reporters. Firefly luciferase reporter-gene assays are generally considered one of the most sensitive assay types (Wood, 1995; Wood, 1998). However, it was initially observed, in 1991, by Thompson et al., that compounds that resemble the substrates of firefly luciferase (FLuc) can act as competitive inhibitors of the enzyme, and that these compounds, upon interaction with luciferase in the cell, can actually stabilize the protein and increase its half-life. Previous profiling work by other groups to determine the prevalence of compounds that affect FLuc enzymatic activity (PubChem AID 411) identified that ~3% of the MLSMR library (then at ~72K) inhibited FLuc. […] Thus the Tox21 10K library is profiled for activity against FLuc using a biochemical assay of purified FLuc and KM concentrations of FLuc substrates (D-luciferin and ATP).
These assay plates were then treated with 23nL of compound or DMSO using a Kalypsys pin tool, which allows for delivery of a 6-point interplate titration of each compound to the assay plate (quantitative HTS.) 1 uL of firefly luciferase mix (containing 50 mM Tris acetate, pH 7.6, 0.04 uM P. pyralis luciferase, 0.01% Tween, 0.05% BSA and dH2O) was then delivered by FRD to each well. Luciferase activity was then measured using a ViewLux CCD imager.

Compound | Potency | activity change, negative = inhibition
O=C1c2cccc(O)c2C(=O)c2c(O)cccc21 | inactive | 
O=C(/C=C/c1ccccc1)OCc1ccccc1 | 17.8 µM (active) and 9.77 µM (active) | 
Cc1cccc([N+](=O)[O-])c1C | inactive | 
Nc1ccc(S(=O)(=O)Nc2cnc3ccccc3n2)cc1 |  | 4.33% [at 52.9 µM] (inactive)
CCCc1c(OCCCCc2nn[nH]n2)ccc(C(C)=O)c1O | inactive | 
CCCCC/C=C/C=C/C=O |  | -0.876% (inactive)
COC(=O)Nc1nc2ccc(S(=O)c3ccccc3)cc2[nH]1 (stereo not given) |  | -4.76% (inactive)
Cn1cnc([N+](=O)[O-])c1Sc1ncnc2nc[nH]c12 | inactive | 
Nc1ccccc1N | 8.15 µM (active) and 1.78 µM (active) | 
CCC(C)(O)CCCC(C)C (stereo not given) | inactive | 
C=C(C)C(=O)OCCOC(=O)C(=C)C | inactive | 
C=CC(C)(CCC=C(C)C)OC(C)=O (stereo not given) | inactive | 
NC=O | inactive | 
O=C(c1ccccc1)c1ccc(O)cc1O | 89.4 µM (active) | 
CC(C)(C)NC(=O)[C@H]1CC[C@H]2[C@@H]3CC[C@H]4NC(=O)C=C[C@]4(C)[C@H]3CC[C@]12C | inactive | 
c1ccc2sc(SSN3CCOCC3)nc2c1 | 22.4 µM (active) and 15.9 µM (active) | 
COC(C)COC(C)COC(C)CO (stereo not given) | inactive | 
c1cc(N(CC2CO2)CC2CO2)ccc1OCC1CO1 (stereo not given) | inactive | 
NNc1ccc(C(=O)O)cc1 | 32.1 µM (active) and 4.53 µM (active) | 
C/C=C/C(=O)O | inactive | 

Compound | Potency | activity change, negative = inhibition
CNCCCC12CCC(c3ccccc31)c1ccccc12 | inactive | 
O=C=Nc1ccc(Cc2ccc(N=C=O)cc2)cc1 | inactive | 
O=CCc1ccccc1 | inactive | 
Cc1c(OCC(F)(F)F)ccnc1CS(=O)c1nc2ccccc2[nH]1 (stereo not given) | 35.6 µM (active) and inactive | 
Oc1ccc(O)cc1 | inactive | 
O=C(Nc1ccc(Cl)cc1)Nc1ccc(Cl)c(Cl)c1 | 5.62 µM (active) and 10 µM (active) and 9.77 µM (active) | 
COC(=O)C1=C(C)NC(C)=C(C(=O)OCCN(C)Cc2ccccc2)C1c1cccc([N+](=O)[O-])c1 (stereo not given) | inactive | 
CC(C)OC(=O)C(C)(C)Oc1ccc(C(=O)c2ccc(Cl)cc2)cc1 | 34.7 µM (active) | 
COc1cccc2c1C(=O)c1c(O)c3c(c(O)c1C2=O)C[C@@](O)(C(=O)CO)C[C@@H]3O[C@H]1C[C@H](N)[C@H](O)[C@H](C)O1 | 15.5 µM (active) | 
Cc1[nH]c(=O)c(C#N)cc1-c1ccncc1 | inactive | 
Cc1ccc2c(n1)Oc1ccc(C(C)C(=O)OCC(=O)N(C)C)cc1C2 (stereo not given) | 17.4 µM (active) and 15.5 µM (active) | 
CCC(C)c1ccccc1O (stereo not given) | inactive | 
CC(C)OB(OC(C)C)OC(C)C | inactive | 
COc1ccc(C(=O)CC(=O)c2ccc(C(C)(C)C)cc2)cc1 | 13.6 µM (active) and inactive | 
COC(=O)c1ccccc1 | inactive | 
CCCCC(CC)COCC1CO1 (stereo not given) | inactive | 
O=[N+]([O-])c1ccc2c(c1)Cc1ccccc1-2 | inactive | 
CCOCCOCCO | inactive | 
CN(C)CCC=C1c2ccccc2CCc2ccccc21 | inactive | 
CC(C)Oc1ccc2c(=O)c(-c3ccccc3)coc2c1 | 1.38 µM (active) and 1.55 µM (active) | 
